Test results published in PubChem BioAssay AID393 (SGCOxCompounds, 2006).
Activity calls are given as the source filed them. How the calls were made is not given here.

These compounds were tested against Serine/threonine-protein kinase pim-1 (Homo sapiens) (UniProt P11309) (assay: PIM1 kinase ligand binding by thermal shift, biophysical, human, melting temperature shift (AID 393)). Settings: Thermal shift assay, stronger effect = higher value; at 10 µM, protein 2 µM, buffer 10 mM PIPES, pH 6.5, NaCl 150 mM unless noted.
Sequence of Serine/threonine-protein kinase pim-1 (Homo sapiens) (P11309 whole entry, looked up): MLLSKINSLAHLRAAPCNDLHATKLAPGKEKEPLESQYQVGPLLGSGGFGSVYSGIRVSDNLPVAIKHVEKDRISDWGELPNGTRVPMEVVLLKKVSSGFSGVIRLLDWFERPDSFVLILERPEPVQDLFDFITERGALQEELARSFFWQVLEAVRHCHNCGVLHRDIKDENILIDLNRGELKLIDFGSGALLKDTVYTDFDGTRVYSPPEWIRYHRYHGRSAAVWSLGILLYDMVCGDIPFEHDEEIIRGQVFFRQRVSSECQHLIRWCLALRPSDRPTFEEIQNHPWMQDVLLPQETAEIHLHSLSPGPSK
For CCC(CO)Nc1ccc2ncc(-c3ccc(OC)nc3)n2n1 (stereo unspecified), the Tm shift was 4.1 Celsius (active).
For CCC(CO)Nc1ccc2ncc(-c3cccc(CO)c3)n2n1 (stereo unspecified), the Tm shift was 3.17 Celsius (active).
With O=C1NC(=O)C(c2c[nH]c3ccccc23)=C1c1c[nH]c2ccccc12 the Tm shift was 5.8 Celsius [at 10 µM, protein 2 µM, buffer 10 mM Na Citrate, pH 6.5, NaCl 150 mM] (active).
With FC(F)(F)Oc1cccc(-c2cnc3ccc(NC4CCOCC4)nn23)c1 the Tm shift was 9.75 Celsius (active).
In the case of CC(C)[C@@H](CO)Nc1ccc2ncc(-c3cccc(O)c3)n2n1, the Tm shift is reported as 3.61 Celsius (active).
COc1cc(/C=C/C(=O)CC(=O)/C=C/c2ccc(O)c(OC)c2)ccc1O was tested, and the Tm shift was 4.2 Celsius [at 10 µM, protein 2 µM, buffer 10 mM Na Citrate, pH 6.5, NaCl 150 mM] (active).
For CCCCc1c(-c2ccc(O)cc2)[nH]c2nccnc12, the Tm shift was 4 Celsius [at 10 µM, protein 2 µM, buffer 10 mM Na Citrate, pH 6.5, NaCl 150 mM] (active).
In the case of CCn1c(O)c(C2=NC(=S)NC2=O)c2ccccc21, the Tm shift is reported as 3.12 Celsius (active).
CC(=O)c1cccc(-c2cnc3ccc(N[C@H](CO)C(C)C)nn23)c1 was tested, and the Tm shift was 7.4 Celsius (active).
With Clc1cccc(-c2cnc3ccc(NC4CCOCC4)nn23)c1 the Tm shift was 7.02 Celsius [at 10 µM, protein 3 µM, buffer 10 mM HEPES] (active).
With COC(=O)c1cnc2oc3ccc(O)cc3c2c1-c1ccccc1 the Tm shift was 6.2 Celsius [at 10 µM, protein 2 µM, buffer 10 mM Na Citrate, pH 6.5, NaCl 150 mM] (active).
In the case of CC(=O)Nc1cccc(-c2cnc3ccc(NC4CCOCC4)nn23)c1, the Tm shift is reported as 3.48 Celsius (active).
For COc1cncc(-c2cnc3ccc(NC4CCOCC4)nn23)c1, the Tm shift was 3.31 Celsius (active).
For CNC(=O)c1cc(Oc2ccc(NC(=O)Nc3ccc(C)c(C(F)(F)F)c3)cc2)ccn1, the Tm shift was 3.1 Celsius [at 10 µM, protein 2 µM, buffer 10 mM Na Citrate, pH 6.5, NaCl 150 mM] (active).
For O=Nc1c(-c2c(O)[nH]c3ccc(S(O)(O)O)cc23)[nH]c2ccccc12, the Tm shift was 4.2 Celsius [at 10 µM, protein 2 µM, buffer 10 mM Na Citrate, pH 6.5, NaCl 150 mM] (active).
With Fc1cccc(-c2cnc3ccc(NC4CCOCC4)nn23)c1 the Tm shift was 6.94 Celsius (active).
For COc1cccc(-c2cnn3ccc(Nc4cccc(Cl)c4)nc23)c1, the Tm shift was 6.16 Celsius (active).
With Cc1ccc2c(c1)=C(c1[nH]c(=S)[nH]c1O)C(=O)N=2 the Tm shift was 6.4 Celsius (active).
With Oc1cccc(-c2cnc3ccc(NC4CCOCC4)nn23)c1 the Tm shift was 3.66 Celsius (active).
For O=C1c2ccccc2-c2n[nH]c3cccc1c23, the Tm shift was 4.2 Celsius [at 10 µM, protein 2 µM, buffer 10 mM Na Citrate, pH 6.5, NaCl 150 mM] (active).
CC(C)[C@@H](CO)Nc1ccc2ncc(-c3cccc(C(F)(F)F)c3)n2n1 was tested, and the Tm shift was 8.83 Celsius (active).
